# Compounds without any hit were thinned out: in the full panel of roughly 83,000, 20% have a hit.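 Testing used 96-well plates and a 48-hour single-concentration exposure. Example: -40 means 40% of the starting cells died.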 Calls of active or inactive are those of the source. Rule for the calls: active = growth percent below 10; inactive = the rest.
# Test system: MDA-MB-435 melanoma
# Test: NCI-60 one-dose screen, 48 h (100 = growth as untreated, 0 = no growth, -100 = all killed)
# Conditions: 10 µM
row,SMILES,growth
1,CC1(C)OC(=O)C(c2ccsc2)C(=O)O1,101% (inactive)
2,C#Cc1cccc(NC(=O)c2ccc(Cl)cc2Cl)c1,103% (inactive)
3,C=CCCCCCCCCCOC(C)=O,110% (inactive)
4,CCN(CC)CCCC(C)Nc1ccnc(/C=C/c2ccc(Cl)cc2)c1 (stereo unspecified),-53.4% (active)
5,CCOC(=O)C1OC1c1ccccc1 (stereo unspecified),107% (inactive)
6,Oc1ccc(N=Nc2ccc(Br)cc2)c(O)c1,-49% (active)
7,Cc1cc(C(C)(C)C)cc(C)c1Br,110% (inactive)
8,O=C(CC(=O)c1ccccc1O)c1ccccc1,102% (inactive)
9,CC(C)OC(=O)c1cc(NC(=S)OC(C)C)ccc1Cl,97% (inactive)
10,O=[N+]([O-])c1ccc(CO)cc1,90.3% (inactive)
11,Sc1ccc(Nc2c3ccccc3nc3ccccc23)cc1,92.8% (inactive)
12,C#C[C@H]1CCCCCC1O (stereo partly specified),109% (inactive)
13,CCOC(=O)CCCS(C)(=O)=O,119% (inactive)
14,O=C(O)COCC(=O)O,109% (inactive)
15,[O-][N+](=Nc1cccc(Cl)c1)c1cccc(Cl)c1,102% (inactive)
16,OCC(O)C(O)C(O)C(O)/C=N/O (stereo unspecified),108% (inactive)
17,CC(=O)c1ccc(C(C)(C)C)cc1,106% (inactive)
18,CCN(CC)C(=O)/C=C(/C)c1ccccc1,108% (inactive)
19,CCCCC1C(=O)N(c2ccccc2)N(c2ccccc2)C1=O,108% (inactive)

row,SMILES,growth
1,O=C1C=C(Nc2ccc([N+](=O)[O-])cc2)c2ccccc2C1=O,-88.2% (active)
2,CCCCC(O)c1ccccc1 (stereo unspecified),108% (inactive)
3,CCCCCC(C)(CC(=O)O)CC(=O)O,107% (inactive)
4,COc1cccc(/C=N/NC(=S)NC2CC3CCC2C3)c1O (stereo unspecified),76.4% (inactive)
5,COc1cc([C@@H]2c3cc4c(cc3[C@H](O)[C@H]3COC(=O)[C@H]23)OCO4)cc(OC)c1OC,-30.3% (active)
6,CCCC(C)OCC(=O)O (stereo unspecified),108% (inactive)
7,C=CC[N+](C)(C)C,102% (inactive)
8,COc1ccc(C2(O)CCCCC2)cc1,107% (inactive)
9,S=C1CCCCCN1,104% (inactive)
10,Cc1ccc(Cl)cc1N1C(=O)CC(Sc2ccccc2N)C1=O (stereo unspecified),102% (inactive)
11,CC1(C)/C(=C\CO)C2CCC1C2 (stereo unspecified),123% (inactive)
12,O=[N+]([O-])c1cccc(C(F)(F)F)c1,107% (inactive)
13,CC(C)CCCC(=O)O,105% (inactive)
14,NC(CSC(c1ccccc1)(c1ccccc1)c1ccccc1)C(=O)O (stereo unspecified),-66.6% (active)
15,c1ccc2c(N3CCCCC3)ncnc2c1,109% (inactive)
16,CCCCCCCO,114% (inactive)
17,CC(C(=O)O)(C1CCCCC1)C1(O)CCCCC1 (stereo unspecified),105% (inactive)
18,CC1(C(=O)O)NC(C(=O)O)Cc2c1[nH]c1ccccc21 (stereo unspecified),94.6% (inactive)
19,O=C(/C(=N/O)c1ccccc1)c1ccccc1,108% (inactive)

# Test system: SW-620 colon
# Test: as above
# Conditions: 10 µM
row,SMILES,growth
1,CC1(C)OC(=O)C(c2ccsc2)C(=O)O1,108% (inactive)
2,C#Cc1cccc(NC(=O)c2ccc(Cl)cc2Cl)c1,91.9% (inactive)
3,C=CCCCCCCCCCOC(C)=O,105% (inactive)
4,CCN(CC)CCCC(C)Nc1ccnc(/C=C/c2ccc(Cl)cc2)c1 (stereo unspecified),-53.2% (active)
5,CCOC(=O)C1OC1c1ccccc1 (stereo unspecified),107% (inactive)
6,Oc1ccc(N=Nc2ccc(Br)cc2)c(O)c1,18.8% (inactive)
7,Cc1cc(C(C)(C)C)cc(C)c1Br,104% (inactive)
8,O=C(CC(=O)c1ccccc1O)c1ccccc1,86.4% (inactive)
9,CC(C)OC(=O)c1cc(NC(=S)OC(C)C)ccc1Cl,91.4% (inactive)
10,O=[N+]([O-])c1ccc(CO)cc1,102% (inactive)
11,Sc1ccc(Nc2c3ccccc3nc3ccccc23)cc1,61.3% (inactive)
12,C#C[C@H]1CCCCCC1O (stereo partly specified),104% (inactive)
13,CCOC(=O)CCCS(C)(=O)=O,105% (inactive)
14,O=C(O)COCC(=O)O,102% (inactive)
15,[O-][N+](=Nc1cccc(Cl)c1)c1cccc(Cl)c1,90.4% (inactive)
16,OCC(O)C(O)C(O)C(O)/C=N/O (stereo unspecified),99.6% (inactive)
17,CC(=O)c1ccc(C(C)(C)C)cc1,110% (inactive)
18,CCN(CC)C(=O)/C=C(/C)c1ccccc1,102% (inactive)
19,CCCCC1C(=O)N(c2ccccc2)N(c2ccccc2)C1=O,106% (inactive)

row,SMILES,growth
1,O=C1C=C(Nc2ccc([N+](=O)[O-])cc2)c2ccccc2C1=O,40.4% (inactive)
2,CCCCC(O)c1ccccc1 (stereo unspecified),108% (inactive)
3,CCCCCC(C)(CC(=O)O)CC(=O)O,106% (inactive)
4,COc1cccc(/C=N/NC(=S)NC2CC3CCC2C3)c1O (stereo unspecified),57.9% (inactive)
5,COc1cc([C@@H]2c3cc4c(cc3[C@H](O)[C@H]3COC(=O)[C@H]23)OCO4)cc(OC)c1OC,24.5% (inactive)
6,CCCC(C)OCC(=O)O (stereo unspecified),101% (inactive)
7,C=CC[N+](C)(C)C,107% (inactive)
8,COc1ccc(C2(O)CCCCC2)cc1,102% (inactive)
9,S=C1CCCCCN1,107% (inactive)
10,Cc1ccc(Cl)cc1N1C(=O)CC(Sc2ccccc2N)C1=O (stereo unspecified),108% (inactive)
11,CC1(C)/C(=C\CO)C2CCC1C2 (stereo unspecified),106% (inactive)
12,O=[N+]([O-])c1cccc(C(F)(F)F)c1,92.6% (inactive)
13,CC(C)CCCC(=O)O,100% (inactive)
14,NC(CSC(c1ccccc1)(c1ccccc1)c1ccccc1)C(=O)O (stereo unspecified),24.8% (inactive)
15,c1ccc2c(N3CCCCC3)ncnc2c1,98% (inactive)
16,CCCCCCCO,95% (inactive)
17,CC(C(=O)O)(C1CCCCC1)C1(O)CCCCC1 (stereo unspecified),105% (inactive)
18,CC1(C(=O)O)NC(C(=O)O)Cc2c1[nH]c1ccccc21 (stereo unspecified),97.8% (inactive)
19,O=C(/C(=N/O)c1ccccc1)c1ccccc1,107% (inactive)

# Reference: PubChem BioAssay (NCI)
